Common to all, as to experiment: DAPPL (digital affinity profiling via proximity ligation, sequencing); 10 mM Tris-HCl pH 7.5, 50 mM NaCl, 1 mM DTT, 4% glycerol, room temperature, 30 min; GST-TFs on glutathione beads, 16-mer random dsDNA library, 0.1% formaldehyde crosslink after washing; high values mean tight binding
One assay concerns the target T1, FLI1 (Homo sapiens, UniProt Q01543 1-452).
T1 sequence: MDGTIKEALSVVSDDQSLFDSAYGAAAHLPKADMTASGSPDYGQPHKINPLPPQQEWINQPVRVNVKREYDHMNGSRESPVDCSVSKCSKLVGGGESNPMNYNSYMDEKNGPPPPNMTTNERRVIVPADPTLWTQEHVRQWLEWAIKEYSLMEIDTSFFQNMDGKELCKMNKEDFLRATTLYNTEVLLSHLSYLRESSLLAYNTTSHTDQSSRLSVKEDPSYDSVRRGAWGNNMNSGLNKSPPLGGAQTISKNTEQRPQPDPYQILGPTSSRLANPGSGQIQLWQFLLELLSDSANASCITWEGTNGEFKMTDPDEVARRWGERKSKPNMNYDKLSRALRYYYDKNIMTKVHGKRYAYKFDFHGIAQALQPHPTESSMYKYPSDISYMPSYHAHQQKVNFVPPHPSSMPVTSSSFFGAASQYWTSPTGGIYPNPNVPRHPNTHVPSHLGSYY
Particulars: protein: recombinant; tags: N-terminal GST; dsDNA, one strand shown. Put shortly:
(§1)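 Yeast served to express human transcription factors as GST fusions, which were then captured on glutathione beads and labelled with DNA barcodes. Pooled with a tag-only sample, they were incubated with 200 nmole of a 16-mer random double-stranded DNA library for 30 min at room temperature in Tris/NaCl/DTT/glycerol buffer, washed, crosslinked with 0.1% formaldehyde, ligated by proximity, amplified by PCR and sequenced. Dividing each hexamer's read frequency for a factor by its frequency for the tag-only sample gives the binding signal.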

For the next assay, the target named is T2, ELK1 (Homo sapiens, UniProt P19419 1-428).
T2 sequence: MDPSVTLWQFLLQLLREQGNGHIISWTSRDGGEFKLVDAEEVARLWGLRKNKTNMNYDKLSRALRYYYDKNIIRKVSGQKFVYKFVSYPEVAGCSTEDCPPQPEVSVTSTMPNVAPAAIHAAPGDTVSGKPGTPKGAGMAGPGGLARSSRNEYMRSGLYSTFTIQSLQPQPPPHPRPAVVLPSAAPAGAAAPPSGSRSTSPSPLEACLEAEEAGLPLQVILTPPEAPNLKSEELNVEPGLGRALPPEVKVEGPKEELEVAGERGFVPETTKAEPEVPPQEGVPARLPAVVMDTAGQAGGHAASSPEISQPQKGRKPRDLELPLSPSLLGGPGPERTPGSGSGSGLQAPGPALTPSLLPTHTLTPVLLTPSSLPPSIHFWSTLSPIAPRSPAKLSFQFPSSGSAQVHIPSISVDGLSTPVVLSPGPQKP
To be noted: protein: recombinant; tags: N-terminal GST; dsDNA, one strand shown. In short, it runs like this: as §1

The target in the next assay is T3, GABPA (Homo sapiens, UniProt Q06546 1-454).
T3 sequence: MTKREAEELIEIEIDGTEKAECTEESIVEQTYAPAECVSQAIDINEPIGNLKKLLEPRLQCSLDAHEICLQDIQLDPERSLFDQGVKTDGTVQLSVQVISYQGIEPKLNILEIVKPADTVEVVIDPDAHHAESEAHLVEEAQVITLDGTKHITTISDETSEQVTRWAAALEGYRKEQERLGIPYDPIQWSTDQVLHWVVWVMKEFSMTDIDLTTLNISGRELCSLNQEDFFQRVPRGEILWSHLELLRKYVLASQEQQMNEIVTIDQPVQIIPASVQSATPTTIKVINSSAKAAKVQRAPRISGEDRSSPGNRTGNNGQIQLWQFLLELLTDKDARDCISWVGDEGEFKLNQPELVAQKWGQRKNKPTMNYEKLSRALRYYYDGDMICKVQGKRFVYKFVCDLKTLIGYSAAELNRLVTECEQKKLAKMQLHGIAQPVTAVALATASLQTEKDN
Particulars: protein: recombinant; tags: N-terminal GST; dsDNA, one strand shown. In short, it runs like this:
as §1

Another assay has as its target T4, ERG (Homo sapiens, UniProt P11308 1-479).
T4 sequence: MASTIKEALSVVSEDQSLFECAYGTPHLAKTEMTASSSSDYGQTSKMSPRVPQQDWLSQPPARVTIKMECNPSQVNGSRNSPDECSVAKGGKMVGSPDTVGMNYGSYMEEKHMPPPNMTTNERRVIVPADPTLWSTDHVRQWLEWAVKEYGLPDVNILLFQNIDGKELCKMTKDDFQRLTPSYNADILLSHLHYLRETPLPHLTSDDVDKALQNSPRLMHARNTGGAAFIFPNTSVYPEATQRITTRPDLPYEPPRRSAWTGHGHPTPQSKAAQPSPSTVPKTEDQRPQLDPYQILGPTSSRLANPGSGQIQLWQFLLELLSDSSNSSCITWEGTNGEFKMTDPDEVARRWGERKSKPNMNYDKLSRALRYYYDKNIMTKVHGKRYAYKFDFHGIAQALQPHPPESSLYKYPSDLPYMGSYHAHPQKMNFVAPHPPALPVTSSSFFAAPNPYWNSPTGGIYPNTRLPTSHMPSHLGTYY
To be noted: protein: recombinant; tags: N-terminal GST; dsDNA, one strand shown. Put shortly:
as §1

In a further assay the target is ELF1 (Homo sapiens, UniProt P32519 1-619). Particulars: protein: recombinant; tags: N-terminal GST; dsDNA, one strand shown. Put shortly:
as §1

For a further assay, the target named is T5, EHF (Homo sapiens, UniProt Q9NZC4 1-300).
T5 sequence: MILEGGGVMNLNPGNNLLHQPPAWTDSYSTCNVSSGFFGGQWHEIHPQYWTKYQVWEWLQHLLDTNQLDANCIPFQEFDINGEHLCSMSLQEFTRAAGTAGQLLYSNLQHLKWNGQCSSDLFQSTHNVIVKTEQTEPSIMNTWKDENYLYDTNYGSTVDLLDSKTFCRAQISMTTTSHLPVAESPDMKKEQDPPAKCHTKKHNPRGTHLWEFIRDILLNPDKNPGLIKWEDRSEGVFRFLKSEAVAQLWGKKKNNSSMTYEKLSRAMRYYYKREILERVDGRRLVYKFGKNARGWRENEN
To be noted: protein: recombinant; tags: N-terminal GST; dsDNA, one strand shown. In short, it runs like this:
as §1

In another assay the target is SPI1 (Homo sapiens, UniProt P17947 1-270). Particulars: protein: recombinant; tags: N-terminal GST; dsDNA, one strand shown. Put shortly:
as §1

The target in the next assay is SPIB (Homo sapiens, UniProt Q01892 1-262). Particulars: protein: recombinant; tags: N-terminal GST; dsDNA, one strand shown. Put shortly:
as §1

The next assay deals with T6, ELK3 (Homo sapiens, UniProt P41970 1-407).
T6 sequence: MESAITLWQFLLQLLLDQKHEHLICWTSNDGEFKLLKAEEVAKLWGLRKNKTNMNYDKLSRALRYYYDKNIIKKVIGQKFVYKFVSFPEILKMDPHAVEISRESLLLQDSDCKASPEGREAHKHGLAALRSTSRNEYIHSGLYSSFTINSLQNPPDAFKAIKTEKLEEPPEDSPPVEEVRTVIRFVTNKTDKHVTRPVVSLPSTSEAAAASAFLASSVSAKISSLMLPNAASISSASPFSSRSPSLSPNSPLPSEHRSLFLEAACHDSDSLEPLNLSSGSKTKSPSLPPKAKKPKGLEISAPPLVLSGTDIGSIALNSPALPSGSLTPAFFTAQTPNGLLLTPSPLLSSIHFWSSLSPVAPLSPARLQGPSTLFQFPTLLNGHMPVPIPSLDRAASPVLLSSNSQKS
Particulars: protein: recombinant; tags: N-terminal GST; dsDNA, one strand shown. Put shortly: as §1

Another assay addresses T7, FEV (Homo sapiens, UniProt Q99581 1-238).
T7 sequence: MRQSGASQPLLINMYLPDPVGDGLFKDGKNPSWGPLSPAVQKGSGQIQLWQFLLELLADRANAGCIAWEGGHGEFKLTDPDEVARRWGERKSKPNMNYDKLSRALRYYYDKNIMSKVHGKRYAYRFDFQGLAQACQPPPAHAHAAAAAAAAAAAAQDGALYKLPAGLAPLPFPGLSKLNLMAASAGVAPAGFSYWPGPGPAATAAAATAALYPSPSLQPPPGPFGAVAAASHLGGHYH
To be noted: protein: recombinant; tags: N-terminal GST; dsDNA, one strand shown. Put shortly:
as §1

The next assay deals with ETV5 (Homo sapiens, UniProt P41161 1-510). Particulars: protein: recombinant; tags: N-terminal GST; dsDNA, one strand shown. In short, it runs like this:
as §1

The target in a further assay is HSF1 (Homo sapiens, UniProt Q00613 1-529). To be noted: protein: recombinant; tags: N-terminal GST; chain copies: 3; dsDNA, one strand shown. In short, it runs like this: as §1
The target of the next assay is T8, SPIC (Homo sapiens, UniProt Q8N5J4 1-248).
T8 sequence: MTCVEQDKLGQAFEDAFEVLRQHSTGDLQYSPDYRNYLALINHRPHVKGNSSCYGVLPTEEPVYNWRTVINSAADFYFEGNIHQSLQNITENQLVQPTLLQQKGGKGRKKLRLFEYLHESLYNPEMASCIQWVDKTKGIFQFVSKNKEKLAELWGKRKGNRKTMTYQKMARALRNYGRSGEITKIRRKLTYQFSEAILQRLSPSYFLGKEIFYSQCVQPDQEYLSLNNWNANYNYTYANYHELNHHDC
To be noted: protein: recombinant; tags: N-terminal GST; dsDNA, one strand shown. In short, it runs like this:
as §1

A further assay has as its target ELF4 (Homo sapiens, UniProt Q99607 1-663). To be noted: protein: recombinant; tags: N-terminal GST; dsDNA, one strand shown. In short, it runs like this:
as §1

For a further assay, the target named is T9, ELK4 (Homo sapiens, UniProt P28324-2 1-405).
T9 sequence: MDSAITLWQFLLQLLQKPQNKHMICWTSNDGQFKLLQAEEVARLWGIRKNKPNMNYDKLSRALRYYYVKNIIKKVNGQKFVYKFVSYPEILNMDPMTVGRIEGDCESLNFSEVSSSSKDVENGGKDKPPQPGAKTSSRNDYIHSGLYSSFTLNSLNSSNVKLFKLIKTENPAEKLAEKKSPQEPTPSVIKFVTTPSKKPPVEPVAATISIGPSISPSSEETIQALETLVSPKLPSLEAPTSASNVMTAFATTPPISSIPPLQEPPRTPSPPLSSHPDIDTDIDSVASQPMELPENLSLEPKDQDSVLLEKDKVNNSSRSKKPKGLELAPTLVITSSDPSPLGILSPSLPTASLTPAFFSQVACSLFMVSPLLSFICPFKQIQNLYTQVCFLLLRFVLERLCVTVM
To be noted: protein: recombinant; tags: N-terminal GST; dsDNA, one strand shown. Put shortly:
as §1

A further assay addresses T10, ETV2 (Homo sapiens, UniProt O00321 1-342).
T10 sequence: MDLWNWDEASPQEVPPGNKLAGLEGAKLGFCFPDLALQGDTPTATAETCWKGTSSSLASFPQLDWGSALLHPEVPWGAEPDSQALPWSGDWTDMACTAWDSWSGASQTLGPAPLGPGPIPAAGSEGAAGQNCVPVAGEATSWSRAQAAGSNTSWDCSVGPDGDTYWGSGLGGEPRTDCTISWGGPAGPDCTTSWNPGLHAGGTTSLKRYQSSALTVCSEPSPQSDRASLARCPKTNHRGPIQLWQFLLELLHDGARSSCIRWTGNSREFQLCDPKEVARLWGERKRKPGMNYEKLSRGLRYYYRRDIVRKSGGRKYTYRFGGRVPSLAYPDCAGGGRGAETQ
To be noted: protein: recombinant; tags: N-terminal GST; dsDNA, one strand shown. Put shortly:
as §1

Another assay addresses CRX (Homo sapiens, UniProt O43186 1-299). Particulars: protein: recombinant; tags: N-terminal GST; dsDNA, one strand shown. Put shortly:
as §1

The next assay deals with ETV1 (Homo sapiens, UniProt P50549 1-477). Particulars: protein: recombinant; tags: N-terminal GST; dsDNA, one strand shown. Put shortly: as §1
Sequence of ETV1 (P50549 whole entry): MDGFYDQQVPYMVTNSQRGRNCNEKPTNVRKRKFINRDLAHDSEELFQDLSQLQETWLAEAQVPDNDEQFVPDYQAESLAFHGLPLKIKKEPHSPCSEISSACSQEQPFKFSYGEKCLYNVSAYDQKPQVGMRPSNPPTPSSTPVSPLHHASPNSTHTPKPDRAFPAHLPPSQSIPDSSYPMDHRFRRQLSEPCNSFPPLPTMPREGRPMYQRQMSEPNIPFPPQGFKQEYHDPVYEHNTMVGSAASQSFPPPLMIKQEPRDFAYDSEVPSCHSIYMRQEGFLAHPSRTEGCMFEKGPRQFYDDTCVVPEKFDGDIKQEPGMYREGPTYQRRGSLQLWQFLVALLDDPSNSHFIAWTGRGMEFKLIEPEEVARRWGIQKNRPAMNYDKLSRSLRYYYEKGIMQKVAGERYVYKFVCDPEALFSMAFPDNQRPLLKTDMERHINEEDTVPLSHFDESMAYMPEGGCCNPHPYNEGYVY

Sequence of SPIB (Q01892 whole entry): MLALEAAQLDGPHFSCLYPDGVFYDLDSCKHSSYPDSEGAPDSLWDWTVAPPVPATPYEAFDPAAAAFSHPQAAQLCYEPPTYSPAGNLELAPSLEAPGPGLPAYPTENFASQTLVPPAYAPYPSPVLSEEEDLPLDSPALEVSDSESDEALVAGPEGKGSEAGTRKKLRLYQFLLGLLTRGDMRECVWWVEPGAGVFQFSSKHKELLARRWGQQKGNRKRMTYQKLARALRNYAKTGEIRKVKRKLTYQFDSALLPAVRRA
Sequence of HSF1 (Q00613 whole entry): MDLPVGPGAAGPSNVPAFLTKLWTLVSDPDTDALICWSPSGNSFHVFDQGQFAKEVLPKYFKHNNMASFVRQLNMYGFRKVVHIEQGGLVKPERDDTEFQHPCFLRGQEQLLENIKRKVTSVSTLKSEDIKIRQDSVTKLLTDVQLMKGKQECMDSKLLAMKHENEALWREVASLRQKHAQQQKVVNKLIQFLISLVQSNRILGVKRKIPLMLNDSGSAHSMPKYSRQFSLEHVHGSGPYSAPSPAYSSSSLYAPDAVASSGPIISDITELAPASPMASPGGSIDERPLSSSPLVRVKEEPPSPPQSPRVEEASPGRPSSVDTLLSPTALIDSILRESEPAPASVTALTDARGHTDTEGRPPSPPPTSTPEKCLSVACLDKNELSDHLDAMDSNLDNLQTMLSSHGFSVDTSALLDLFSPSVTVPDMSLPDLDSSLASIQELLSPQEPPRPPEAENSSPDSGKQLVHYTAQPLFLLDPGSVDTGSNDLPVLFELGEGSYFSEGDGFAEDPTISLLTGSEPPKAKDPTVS
Sequence of ELF1 (P32519 whole entry): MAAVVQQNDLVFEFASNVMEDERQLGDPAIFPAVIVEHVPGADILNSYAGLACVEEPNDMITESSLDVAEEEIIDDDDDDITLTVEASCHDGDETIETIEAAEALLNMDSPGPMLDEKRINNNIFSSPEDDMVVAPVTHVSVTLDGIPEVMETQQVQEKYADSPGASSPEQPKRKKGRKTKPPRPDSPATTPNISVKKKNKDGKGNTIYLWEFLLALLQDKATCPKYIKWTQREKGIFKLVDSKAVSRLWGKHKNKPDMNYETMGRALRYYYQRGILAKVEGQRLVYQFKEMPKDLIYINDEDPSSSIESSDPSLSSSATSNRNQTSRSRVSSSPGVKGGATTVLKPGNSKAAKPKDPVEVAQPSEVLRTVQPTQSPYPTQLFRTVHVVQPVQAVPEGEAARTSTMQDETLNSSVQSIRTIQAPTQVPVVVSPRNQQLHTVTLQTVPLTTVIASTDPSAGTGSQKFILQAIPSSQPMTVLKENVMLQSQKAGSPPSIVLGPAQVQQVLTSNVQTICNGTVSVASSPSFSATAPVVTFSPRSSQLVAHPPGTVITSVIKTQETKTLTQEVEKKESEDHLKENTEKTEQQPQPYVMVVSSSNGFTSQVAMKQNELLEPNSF
Sequence of CRX (O43186 whole entry): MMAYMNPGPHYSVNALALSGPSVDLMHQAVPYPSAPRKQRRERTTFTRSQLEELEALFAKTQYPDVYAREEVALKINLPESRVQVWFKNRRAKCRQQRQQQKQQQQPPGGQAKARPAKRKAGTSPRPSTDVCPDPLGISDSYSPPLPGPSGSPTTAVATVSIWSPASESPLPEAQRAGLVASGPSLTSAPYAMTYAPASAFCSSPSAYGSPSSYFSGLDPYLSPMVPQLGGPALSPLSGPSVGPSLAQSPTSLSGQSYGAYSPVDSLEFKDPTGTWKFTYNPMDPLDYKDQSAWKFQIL
Sequence of ELF4 (Q99607 whole entry): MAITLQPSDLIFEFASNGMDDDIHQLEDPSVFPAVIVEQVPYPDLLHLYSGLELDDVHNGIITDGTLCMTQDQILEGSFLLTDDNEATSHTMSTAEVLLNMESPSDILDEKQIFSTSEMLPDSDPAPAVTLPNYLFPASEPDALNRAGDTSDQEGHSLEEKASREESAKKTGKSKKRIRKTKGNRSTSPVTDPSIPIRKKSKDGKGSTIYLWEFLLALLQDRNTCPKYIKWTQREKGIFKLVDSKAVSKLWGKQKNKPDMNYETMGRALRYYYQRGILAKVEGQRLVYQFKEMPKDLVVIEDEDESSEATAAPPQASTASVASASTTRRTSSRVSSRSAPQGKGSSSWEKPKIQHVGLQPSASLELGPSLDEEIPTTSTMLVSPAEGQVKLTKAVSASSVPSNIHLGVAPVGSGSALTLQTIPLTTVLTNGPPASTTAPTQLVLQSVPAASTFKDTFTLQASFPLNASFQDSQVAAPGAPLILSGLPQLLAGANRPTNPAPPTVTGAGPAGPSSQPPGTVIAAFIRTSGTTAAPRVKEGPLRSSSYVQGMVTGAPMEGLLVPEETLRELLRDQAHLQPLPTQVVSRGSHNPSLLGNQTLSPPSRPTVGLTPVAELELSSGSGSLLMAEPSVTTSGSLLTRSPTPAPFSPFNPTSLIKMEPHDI
Sequence of ETV5 (P41161 whole entry): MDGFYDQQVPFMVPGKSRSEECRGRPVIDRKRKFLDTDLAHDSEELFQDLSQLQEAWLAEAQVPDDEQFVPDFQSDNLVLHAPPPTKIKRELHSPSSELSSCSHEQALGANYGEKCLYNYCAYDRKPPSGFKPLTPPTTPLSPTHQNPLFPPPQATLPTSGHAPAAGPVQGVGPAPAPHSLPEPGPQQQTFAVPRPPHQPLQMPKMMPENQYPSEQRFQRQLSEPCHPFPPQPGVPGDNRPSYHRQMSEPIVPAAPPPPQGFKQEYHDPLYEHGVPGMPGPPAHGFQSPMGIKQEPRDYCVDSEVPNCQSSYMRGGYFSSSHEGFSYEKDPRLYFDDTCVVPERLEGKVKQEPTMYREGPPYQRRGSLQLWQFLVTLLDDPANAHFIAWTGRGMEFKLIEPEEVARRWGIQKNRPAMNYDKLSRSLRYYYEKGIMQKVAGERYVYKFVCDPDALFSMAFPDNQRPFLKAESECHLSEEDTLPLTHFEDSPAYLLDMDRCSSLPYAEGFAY

On to TTACGA, for which the binding signal was 1.21 fold enrichment (6-mer frequency, TF over GST control) in the assay with FLI1; 1.14 fold enrichment (6-mer frequency, TF over GST control) with ELK1; 1.18 fold enrichment (6-mer frequency, TF over GST control) with GABPA; 1.06 fold enrichment (6-mer frequency, TF over GST control) with ERG; 1.14 fold enrichment (6-mer frequency, TF over GST control) with ELF1; 1.07 fold enrichment (6-mer frequency, TF over GST control) with EHF. The binding signal with SPI1 is 1.09 fold enrichment (6-mer frequency, TF over GST control); in the assay with SPIB, 1.07 fold enrichment (6-mer frequency, TF over GST control); with ELK3, 1.09 fold enrichment (6-mer frequency, TF over GST control); in the assay with FEV, 1.11 fold enrichment (6-mer frequency, TF over GST control); with ETV5 it was 1.07 fold enrichment (6-mer frequency, TF over GST control); in the assay with HSF1, 1.46 fold enrichment (6-mer frequency, TF over GST control). Also, the binding signal was 1.02 fold enrichment (6-mer frequency, TF over GST control) with SPIC; 1.16 fold enrichment (6-mer frequency, TF over GST control) in the assay with ELF4; 1.16 fold enrichment (6-mer frequency, TF over GST control) with ELK4; 1.17 fold enrichment (6-mer frequency, TF over GST control) with ETV2; 1.89 fold enrichment (6-mer frequency, TF over GST control) in the assay with CRX; 1.16 fold enrichment (6-mer frequency, TF over GST control) with ETV1.

(Values after paper PMC7862700, “An all-to-all approach to the identification of sequence-specific readers for epigenetic DNA modifications on cytosine”.)
